An excerpt weighted towards active compounds, which were near 2.4% of everything screened.
Anthrax LT inh = qHTS Assay for Anthrax Lethal Toxin Internalization. Cells, anthrax lethal toxin internalization, FRET ratio (460/530). Potency, µM (series often up to 40 µM), inactives show at the highest dose activity change, negative = inhibition, usual class: inhibitors. hit rate 0.67% among 70,000; note: % is set by controls: 0 for no effect and ±100 for the full control effect; nearly all actives have a fitted effect of over 50% in size
AmpC inh no det = Promiscuous and Specific Inhibitors of AmpC Beta-Lactamase (assay without detergent) | P00811 | AmpC nitrocefin hydrolysis, absorbance 480 nm, no detergent | Potency, µM (titrated, usually from 28.7 µM), for inactives: at the highest dose activity change, negative = inhibition | hit rate 1.8% among 71,000; note: % of control where 0% means no effect
Target sequence (P00811 whole entry, looked up): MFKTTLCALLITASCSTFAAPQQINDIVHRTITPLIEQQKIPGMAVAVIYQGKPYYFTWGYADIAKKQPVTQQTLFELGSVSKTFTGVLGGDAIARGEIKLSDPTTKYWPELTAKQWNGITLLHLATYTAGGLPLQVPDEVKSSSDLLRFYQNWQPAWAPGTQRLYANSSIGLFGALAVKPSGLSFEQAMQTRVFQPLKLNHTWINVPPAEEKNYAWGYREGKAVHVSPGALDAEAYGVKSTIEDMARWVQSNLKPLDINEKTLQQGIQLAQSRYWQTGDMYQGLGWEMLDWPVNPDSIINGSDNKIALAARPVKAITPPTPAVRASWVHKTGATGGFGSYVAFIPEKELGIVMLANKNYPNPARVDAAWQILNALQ
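AmpC, 20 mM phosphate pH 7.0; 15 min cpd preinc, RT; start with nitrocefin (800 uM stock); A480 kinetic read, 20 s intervals, 4 min. No-enzyme wells = negative control.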
SmPrx2 inh = Schistosoma Mansoni Peroxiredoxins (Prx2); AID 448, 2006; hit rate 0.07% among 65,000; Schistosoma mansoni peroxiredoxin 2 (Prx2); Potency, µM; S. mansoni Prx2 activity coupled to TGR/GSH (TGR is thioredoxin glutathione reductase), NADPH fluorescence loss, qHTS
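Purified S. mansoni TGR and Prx2 in pH 7.4 phosphate buffer with EDTA and Tween-20 were preincubated with compounds for 15 min. Further NADPH/GSH was added, then a 2.5 mM H2O2 aliquot initiated turnover, followed kinetically by NADPH fluorescence.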
AmpC det inh = Promiscuous and Specific Inhibitors of AmpC Beta-Lactamase (assay with detergent). P00811. purified AmpC, nitrocefin hydrolysis with detergent. Potency, µM (titrated, usually from 28.7 µM), for the others: at the highest dose activity change, negative = inhibition. hit rate 0.09% among 71,000. AID 584, 2007; active = well fitted curve in the direction sought with a large enough effect; inconclusive = small, poorly fitted or top-dose-only effect; note: % is set by controls: 0 for no effect and ±100 for the full control effect
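E. coli AmpC (5.3 nM) in 20 mM phosphate pH 7.0 with 0.01% Triton X-100, preincubated 15 min RT with compound; nitrocefin (2 uL of 800 uM stock) hydrolysis followed by 480 nm absorbance every 20 s over 4 min.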
* = called active by the depositor; ? = inconclusive; · = no result shown; [ ] = remark or other dose. Unless noted, calls come from the whole dose curve. Potency is the fitted concentration of half-maximal effect.

SMILES | Anthrax LT inh | AmpC inh no det | SmPrx2 inh | AmpC det inh
CC1CCC(C(=O)O)([C@H](Br)C(=O)O)CC1 (stereo partly specified) | 4%[8 µM] | -3%[5.75 µM] | >57 | 1%[5.75 µM]
COc1ccc(CNc2ccnc(-c3c(C)noc3C)n2)c(OC)c1 | 4% | 30% | >57 | 3%
CCOc1ccc(NC(=O)Cn2nnc(C(=O)NCc3ccccc3OC)c2N)cc1 | ? | -8% | >57 | -5%
N=C(N)c1ccc(/C=C\c2ccc(C(=N)N)cc2)cc1 | 2%[8 µM] | 1%[5.75 µM] | >57 | -4%[5.75 µM]
COc1ccc(-c2nc(CSCC(=O)N3CCN(c4cccc(C)c4)C(C)C3)c(C)o2)cc1OC (stereo unspecified) | 10µM* | 152% | >57 | 10%
Cn1nc(-c2ccc(Cl)cc2)c2cc(C(=O)NCC3CCCO3)sc21 (stereo unspecified) | ? | 150% | >57 | 8%
COCCn1c(=O)c(CCc2ccccc2)nc2cnc(N(C)C)nc21 | ? | 82% | >57 | 0%
CCOC(=O)[C@]1(CC(=O)O)CCCC1=O | 6%[8 µM] | · | >57 | ·
CCCCCC[C@H]1C(=O)O[C@@H](C)[C@H](NC(=O)c2cccc(NC=O)c2O)C(=O)O[C@@H](C)[C@@H]1OC(=O)CC(C)C | ? | 4% | >57 | -3%
C=C/C(C)=C/[C@]1(C)SC(=O)C(C)=C1O | 7% | -8% | >57 | -2%
O=C(CCc1ccccc1)N1CCN(CCO)CC1 | -8% | 4µM*[single pt active] | >57 | 11%
Cc1cc(NC(=O)c2cc(-c3cccs3)nc3ccccc23)no1 | ? | 4µM*[single pt active] | >57 | 5%
COc1cc([C@@H](O)CO)ccc1OS(=O)(=O)O | -2% | -7% | >57 | -2%
CCCC/C=C/C(NC(=O)c1ccccc1)c1ccccc1 (stereo unspecified) | ? | -13% | >57 | -2%
Cc1nonc1NC(=O)CSc1nc2cc(Cl)ccc2c2c1CCCC2 | -20% | 13µM* | >57 | -4%
Oc1c(Cl)c(Cl)cc(Cl)c1Cl | -5% | -18% | · | 7%
Cc1nn(-c2ccccc2)c(Cl)c1C(=O)N1CCN(c2ncnc3c2cnn3-c2ccccc2)CC1 | 6.3µM* | 134% | >57 | -3%
C=CC(=O)OCCCCCCOC(=O)C=C | 27% | 11% | · | 10%
CCOC(=O)C1CCCN(c2c(Nc3cccc(C)c3)c(=O)c2=O)C1 (stereo unspecified) | 1% | 4µM*[single pt active] | · | 12%
CCCn1c(C)c(C(=O)c2ccc3ccccc3c2)c2ccccc21 | 13µM* | 19% | >26 | -5%
Cc1cc(NC(=O)C2COc3ccccc3O2)no1 (stereo unspecified) | 8% | 4µM*[single pt active] | >57 | 11%
c1ccc(CCN2CCCCCC2)nc1 | 11%[8 µM] | -8%[5.75 µM] | >57 | -2%[5.75 µM]
Cn1c(=O)c(=O)n(C)c2cc(S(=O)(=O)CCC(=O)N3CCOCC3)ccc21 | -10% | 4µM*[single pt active] | >57 | 12%
CCOC(=O)N1CCN(c2c(NCCCN(C)c3ccccc3)c(=O)c2=O)CC1 | -1% | 4µM*[single pt active] | >57 | 12%
O=S1(=O)N[C@H]2CC[C@@H]3NS(=O)(=O)N[C@H]4CC[C@H](N1)N4S(=O)(=O)N23 | ? | -24%[5.75 µM] | >57 | 0%[5.75 µM]
SMILES | Anthrax LT inh | AmpC inh no det | SmPrx2 inh | AmpC det inh
CC1(C)CCC[C@@]2(C)[C@@H]1CC[C@]1(C)OC(=O)C[C@@H]21 | ? | 55% | >57 | 13%
C[C@H]1[C@H](O)[C@@H](C)C=CC=CC=CC=CC=CC=CC=C[C@H](O[C@@H]2O[C@@H](C)[C@H](O)[C@@H](N)[C@@H]2O)C[C@@H]2O[C@](O)(C[C@@H](O)C[C@@H](O)[C@@H](O)CC[C@@H](O)C[C@@H](O)CC(=O)O[C@H]1C)C[C@H](O)[C@H]2C(=O)O | ? | 103%[5.75 µM] | >57 | -5%[5.75 µM]
CCCC[C@@H]1C[C@H]1C(NC(=O)c1ccco1)c1ccc(Cl)cc1 (stereo partly specified) | ? | 10µM*[single pt active] | >57 | -4%
COc1ccc(-c2cc(CCCC(=O)NCCc3ccc(OC)cc3OC)no2)cc1 | · | 40% | >57 | 15%
COc1ccc(OC)c(NC(=O)c2nnn(Cc3ccc(Br)cc3F)c2N)c1 | ? | 3.2µM*[single pt active] | ? | 13%
N#Cc1ccccc1-c1cncnc1NCc1cccnc1 | 4% | 3% | >57 | 6%
O=C(NCCN1C(=O)C2C3C=CC(C3)C2C1=O)Nc1ccccc1O (stereo unspecified) | -6% | 4µM*[single pt active] | >57 | 14%
Cc1oc(-c2ccccc2F)nc1CS(=O)CC(=O)NCc1ccc2c(c1)OCO2 (stereo unspecified) | -11% | 4µM*[single pt active] | >57 | 12%
CCCN(CCC)CCCNC(=O)c1cc2c(=O)n(C)c3ccccc3c2n1C | 3.2µM* | 18% | >57 | 17%
O=C(COC(=O)Cc1ccc(S(=O)(=O)N2CCCCC2)s1)Nc1ccc2c(c1)OCO2 | -9% | 13µM* | >57 | 11%
CCOCCCNC(=O)CC1Oc2ccc(C)cc2NC1=O (stereo unspecified) | -7% | 4µM*[single pt active] | >57 | 12%
Cc1ccc(CCNC(=O)CC2Oc3ccc(C)cc3NC2=O)cc1 (stereo unspecified) | 8% | 4µM*[single pt active] | >57 | 12%
COc1ccc(-c2nc(CS(=O)CC(=O)NCc3ccco3)c(C)o2)cc1OC (stereo unspecified) | -2% | 4µM*[single pt active] | >57 | 12%
[Cu].[O-]/N=C1/C(=[OH+])Nc2ccccc21.[O-]Nc1c(O)[nH]c2ccccc12 | -1%[8 µM] | -7%[5.75 µM] | >57 | -4%[5.75 µM]
O=C(NCCCN1CCCC1)c1ccc(CS(=O)(=O)c2ccc(Br)cc2)o1 | -13% | 4µM*[single pt active] | >57 | 13%
Cc1cc(C(=O)N2CCN(c3ncccn3)CC2)sc1-c1ccccc1 | -9% | 56% | >57 | -4%
NC(N)=Nc1ccc2[nH]c3c(c2c1)C[C@]1(O)[C@@H]2Cc4ccc(O)c5c4[C@]1(CCN2CC1CC1)[C@H]3O5 | 3% | -4% | >57 | -3%
COc1cc(S(=O)(=O)NCc2ccc3c(c2)OCO3)ccc1Cl | ? | -14% | >57 | 7%
Ic1ccc2c(c1)N(c1ccccc1)c1cc(Nc3ccc4nc5ccc(I)cc5[n+](-c5ccccc5)c4c3)ccc1N2 | -5%[8 µM] | -2%[5.75 µM] | >57 | -3%[5.75 µM]
Cc1cccc(N2CCN(C(=O)C3CCN(c4nnc(-n5cccc5)s4)CC3)CC2C)c1 (stereo unspecified) | 7.9µM* | 105% | >57 | 5%
O=C(NC1CCCc2ccccc21)C1CCN(c2c(N3CCCC3)c(=O)c2=O)CC1 (stereo unspecified) | -5% | 4µM*[single pt active] | >57 | 11%
O=C1Nc2ccccc2OC1CC(=O)N1CCCC1 (stereo unspecified) | 5% | 4µM*[single pt active] | >57 | 11%
Cn1cccc1Cc1nnc(SCC(N)=O)n1-c1ccc(F)cc1 | 8% | 4µM*[single pt active] | >57 | 10%
Cc1nn(-c2ccccc2)c2sc(C(=O)N(CC(=O)NC(C)(C)C)Cc3ccco3)cc12 | 13µM* | 77% | >57 | -6%
COCCn1c(=O)c(-c2cccs2)nc2cnc(N(C)C)nc21 | ? | 21% | >57 | 0%
CCOC(=O)SC1=N/C(=C\c2ccc(N(C)C)cc2)C(=O)S1 | -4% | 16µM* | >57 | 5µM*
CC(C)C[C@H](NP(=O)(O)O[C@@H]1O[C@@H](C)[C@@H](O)[C@@H](O)[C@H]1O)C(=O)N[C@@H](Cc1c[nH]c2ccccc12)C(=O)O | -15% | 7% | >57 | -1%
